This is part of a sample that, as a whole, favours compounds with a hit. Of some 83,000 tested, about 20% had one in any assay.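 Activity criterion: percent growth below 10, measured after cells in 96-well plates were exposed to a single compound concentration for 48 hours.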 Activity calls are given as the source filed them.
Assays:
Experiment in all cases: NCI-60 one-dose screen, 48 h (100 = growth as untreated, 0 = no growth, -100 = all killed)
Settings in all cases: 10 µM unless noted
RPMI-8226 leukemia = system: RPMI-8226 leukemia
OVCAR-8 ovarian = system: OVCAR-8 ovarian
OVCAR-5 ovarian = system: OVCAR-5 ovarian
OVCAR-4 ovarian = system: OVCAR-4 ovarian
SK-OV-3 ovarian = system: SK-OV-3 ovarian
IGROV1 ovarian = system: IGROV1 ovarian
OVCAR-3 ovarian = system: OVCAR-3 ovarian
HS 578T breast = system: HS 578T breast
NCI/ADR-RES ovarian = system: NCI/ADR-RES ovarian
T-47D breast = system: T-47D breast
BT-549 breast = system: BT-549 breast
MDA-MB-435 melanoma = system: MDA-MB-435 melanoma
SW-620 colon = system: SW-620 colon
MCF7 breast = system: MCF7 breast
HCT-116 colon = system: HCT-116 colon
HCC-2998 colon = system: HCC-2998 colon
KM12 colon = system: KM12 colon

Measured: growth

C#C[C@@]1(O)[C@@H](CO)O[C@@H](n2cc(F)c3c(N)ncnc32)[C@@H]1O
inactive: OVCAR-3 ovarian 10.9% | HS 578T breast 28.4% | KM12 colon 10.2%
active: RPMI-8226 leukemia 5.11% | OVCAR-8 ovarian 9.54% | OVCAR-5 ovarian 9.96% | OVCAR-4 ovarian 4.75% | SK-OV-3 ovarian -7.75% | IGROV1 ovarian -17.4% | NCI/ADR-RES ovarian 4.76% | T-47D breast -13.8% | BT-549 breast -23.9% | MDA-MB-435 melanoma 1.49% | SW-620 colon 1.66% | MCF7 breast 2.03% | HCT-116 colon 1.44% | HCC-2998 colon -27.2%

C[C@@H]1C(=O)[C@@H]2C[C@@H](O)[C@@H](O)C[C@]2(C)[C@H]2CC[C@@]3(C)C(=C12)CC[C@@H]3[C@@](C)(O)[C@H](O)CCC(C)(C)O
inactive: RPMI-8226 leukemia 105% | OVCAR-8 ovarian 94.7% | OVCAR-5 ovarian 112% | OVCAR-4 ovarian 114% | SK-OV-3 ovarian 103% | IGROV1 ovarian 113% | OVCAR-3 ovarian 102% | HS 578T breast 99.3% | NCI/ADR-RES ovarian 110% | T-47D breast 95.5% | BT-549 breast 102% | MDA-MB-435 melanoma 108% | SW-620 colon 106% | MCF7 breast 104% | HCT-116 colon 103% | HCC-2998 colon 97.3% | KM12 colon 114%

Cc1cccc(C)c1NCc1nnc(-c2ccc(O)cc2)o1
inactive: RPMI-8226 leukemia 95.5% | OVCAR-8 ovarian 107% | OVCAR-5 ovarian 95.5% | OVCAR-4 ovarian 99% | SK-OV-3 ovarian 114% | IGROV1 ovarian 99.9% | OVCAR-3 ovarian 99.4% | NCI/ADR-RES ovarian 96.8% | T-47D breast 91.5% | BT-549 breast 97.1% | MDA-MB-435 melanoma 99.1% | SW-620 colon 100% | MCF7 breast 90.6% | HCT-116 colon 102% | HCC-2998 colon 100% | KM12 colon 97%
active: HS 578T breast -4.35%

CC(C)Cc1cc(CNC(=O)C2[C@H]3CN(C(=O)c4ccccc4)C[C@@H]23)nn1-c1ccccc1 (some centres undefined)
inactive: RPMI-8226 leukemia 84.7% | OVCAR-8 ovarian 77.9% | OVCAR-5 ovarian 97.9% | OVCAR-4 ovarian 104% | SK-OV-3 ovarian 76.8% | IGROV1 ovarian 107% | OVCAR-3 ovarian 100% | HS 578T breast 97.9% | NCI/ADR-RES ovarian 93.8% | T-47D breast 74.2% | BT-549 breast 96.1% | MDA-MB-435 melanoma 108% | SW-620 colon 102% | MCF7 breast 94.4% | HCT-116 colon 92% | HCC-2998 colon 101% | KM12 colon 101%

O=C1CC23OC(C(O)c4ccccc4N12)C1C(c2ccccc2)=NOC13 (centres undefined)
inactive: RPMI-8226 leukemia 28.5% | OVCAR-8 ovarian 70.4% | OVCAR-5 ovarian 81.2% | OVCAR-4 ovarian 89.7% | SK-OV-3 ovarian 79.9% | IGROV1 ovarian 43.6% | OVCAR-3 ovarian 56.7% | HS 578T breast 52.2% | NCI/ADR-RES ovarian 15.8% | T-47D breast 52.8% | BT-549 breast 24.6% | SW-620 colon 29.2% | MCF7 breast 26.4% | HCT-116 colon 21.3% | HCC-2998 colon 85.2% | KM12 colon 28.9%
active: MDA-MB-435 melanoma -28%

C#CCN(CCCOc1ccc(Cl)cc1Cl)CCCSC(=O)CCCCCN1/C(=C\C=C2/CCCC(/C=C/C3=[N+](CCCCCC(=O)[O-])c4ccccc4C3(C)C)=C2Cl)C(C)(C)c2ccccc21
inactive: OVCAR-5 ovarian 66.4% | OVCAR-4 ovarian 57.1% | SK-OV-3 ovarian 65% | NCI/ADR-RES ovarian 106% | HCC-2998 colon 40.3%
active: RPMI-8226 leukemia -22.6% | OVCAR-8 ovarian 8.18% | IGROV1 ovarian -13.2% | OVCAR-3 ovarian 1.44% | HS 578T breast 6.47% | T-47D breast -21.4% | BT-549 breast -34.2% | MDA-MB-435 melanoma -60.1% | SW-620 colon 3.31% | MCF7 breast 6.92% | HCT-116 colon 9.39% | KM12 colon 6.88%

Nc1ccc(C2=NN(C(=O)c3cc(-c4ccc(Cl)cc4)nc4ccccc34)C(c3ccc(Cl)cc3)C2)cc1 (centres undefined)
inactive: RPMI-8226 leukemia 10.4% | OVCAR-8 ovarian 32.1% | OVCAR-5 ovarian 81.3% | OVCAR-4 ovarian 72.4% | SK-OV-3 ovarian 31.7% | IGROV1 ovarian 49.2% | HS 578T breast 41.8% | NCI/ADR-RES ovarian 12.4% | T-47D breast 38% | BT-549 breast 52.3% | SW-620 colon 29.6% | MCF7 breast 14.8% | HCT-116 colon 23% | HCC-2998 colon 62.9% | KM12 colon 27.5%
active: OVCAR-3 ovarian 8.07% | MDA-MB-435 melanoma -23.1%

O=C(Nc1ccc(N=Cc2ccccc2O)cc1)NC1C=c2ccccc2=CC1 (centres undefined)
inactive: RPMI-8226 leukemia 94% | OVCAR-8 ovarian 95.9% | OVCAR-5 ovarian 103% | OVCAR-4 ovarian 116% | SK-OV-3 ovarian 103% | IGROV1 ovarian 108% | OVCAR-3 ovarian 99.1% | HS 578T breast 102% | NCI/ADR-RES ovarian 101% | T-47D breast 91.3% | BT-549 breast 86.6% | MDA-MB-435 melanoma 104% | SW-620 colon 105% | MCF7 breast 92.6% | HCT-116 colon 104% | HCC-2998 colon 100% | KM12 colon 103%

Cc1ccc(CS/C(=C\c2ccc([N+](=O)[O-])cc2)C(=O)c2ccc(F)cc2)cc1
active: RPMI-8226 leukemia -18.3% | HS 578T breast 8.91% | SW-620 colon -11.5% | MCF7 breast -4.97% | HCT-116 colon -53.1%
inactive: OVCAR-8 ovarian 57.1% | OVCAR-5 ovarian 97.7% | OVCAR-4 ovarian 60.6% | SK-OV-3 ovarian 79.2% | IGROV1 ovarian 58.5% | OVCAR-3 ovarian 60.1% | NCI/ADR-RES ovarian 49.6% | T-47D breast 49.6% | BT-549 breast 75.8% | MDA-MB-435 melanoma 33.5% | HCC-2998 colon 83.7% | KM12 colon 13.2%

CCN1CCN(Cc2ccc(NC(=O)c3cccc(C#Cc4cccc5[nH]nc(N)c45)c3)cc2C(F)(F)F)CC1
active: RPMI-8226 leukemia -36.9% | OVCAR-8 ovarian -69.9% | OVCAR-5 ovarian -20% | OVCAR-4 ovarian -2.48% | SK-OV-3 ovarian -13.5% | IGROV1 ovarian -60.3% | OVCAR-3 ovarian -62.8% | HS 578T breast -19.9% | NCI/ADR-RES ovarian -35% | T-47D breast -32% | BT-549 breast 3.52% | MDA-MB-435 melanoma -91.2% | SW-620 colon -76% | MCF7 breast -77.8% | HCT-116 colon -96.5% | HCC-2998 colon -87.4% | KM12 colon -75%

Nc1c(C(=O)Nc2ccccn2)sc2nc3c(cc12)C(=O)CCC3
inactive: RPMI-8226 leukemia 38.5% | OVCAR-8 ovarian 64.3% | OVCAR-5 ovarian 46.9% | OVCAR-4 ovarian 56.8% | SK-OV-3 ovarian 40.3% | IGROV1 ovarian 51.3% | NCI/ADR-RES ovarian 21.9% | T-47D breast 33.1% | BT-549 breast 53.5% | SW-620 colon 23.7% | MCF7 breast 22% | HCT-116 colon 26.3% | HCC-2998 colon 49.3% | KM12 colon 16.3%
active: OVCAR-3 ovarian 3.09% | HS 578T breast 1.79% | MDA-MB-435 melanoma -42.9%

COc1ccc2nc(-c3ccc(OC)c(OC)c3)cc(-c3nnc(SCC(=O)Nc4ccc(C(C)=O)cc4)o3)c2c1
inactive: RPMI-8226 leukemia 90.8% | OVCAR-8 ovarian 102% | OVCAR-5 ovarian 109% | OVCAR-4 ovarian 106% | SK-OV-3 ovarian 109% | IGROV1 ovarian 113% | OVCAR-3 ovarian 111% | HS 578T breast 97.3% | NCI/ADR-RES ovarian 108% | T-47D breast 94.6% | BT-549 breast 102% | MDA-MB-435 melanoma 103% | SW-620 colon 103% | MCF7 breast 94.9% | HCT-116 colon 89.7% | HCC-2998 colon 111% | KM12 colon 102%

Nn1c(SCC(=O)Nc2ccc(Cl)cc2)nnc1-c1cc(F)c(Cl)cc1Cl
inactive: RPMI-8226 leukemia 76.8% | OVCAR-8 ovarian 89.9% | OVCAR-5 ovarian 66.5% | OVCAR-4 ovarian 85.9% | SK-OV-3 ovarian 89.9% | IGROV1 ovarian 89.9% | OVCAR-3 ovarian 84.2% | HS 578T breast 99.7% | NCI/ADR-RES ovarian 93.5% | T-47D breast 67.3% | BT-549 breast 114% | MDA-MB-435 melanoma 97.3% | SW-620 colon 92% | MCF7 breast 72.3% | HCT-116 colon 83.1% | HCC-2998 colon 93.2% | KM12 colon 72.8%

Clc1ccc2c(NCCCNC3CCCCC3)ccnc2c1
inactive: RPMI-8226 leukemia 82% | OVCAR-8 ovarian 54.7% | OVCAR-5 ovarian 114% | OVCAR-4 ovarian 91.2% | SK-OV-3 ovarian 140% | IGROV1 ovarian 111% | OVCAR-3 ovarian 109% | HS 578T breast 108% | NCI/ADR-RES ovarian 109% | T-47D breast 108% | BT-549 breast 107% | MDA-MB-435 melanoma 84.6% | SW-620 colon 111% | MCF7 breast 90.7% | HCT-116 colon 64.5% | HCC-2998 colon 91.3% | KM12 colon 101%

CC(C)(C)c1nn(-c2ccccc2)c2c1COCN2Cc1ccc(Cl)cc1
inactive: RPMI-8226 leukemia 10.9% | OVCAR-8 ovarian 107% | OVCAR-5 ovarian 90% | OVCAR-4 ovarian 77.2% | SK-OV-3 ovarian 92.6% | IGROV1 ovarian 117% | OVCAR-3 ovarian 104% | HS 578T breast 86.2% | NCI/ADR-RES ovarian 94.8% | T-47D breast 73.6% | BT-549 breast 122% | MDA-MB-435 melanoma 100% | SW-620 colon 82.9% | MCF7 breast 80.1% | HCT-116 colon 62.8% | HCC-2998 colon 51.9% | KM12 colon 86.4%

COc1ccc2nc3c(n2c1)C(=O)C(=O)c1ccccc1-3
active: RPMI-8226 leukemia -0.676% | OVCAR-8 ovarian 9.51% | OVCAR-5 ovarian -79.9% | OVCAR-4 ovarian -81.3% | IGROV1 ovarian 0.7% | OVCAR-3 ovarian -22.8% | HS 578T breast -6.35% | NCI/ADR-RES ovarian -7.37% | BT-549 breast -72.3% | MDA-MB-435 melanoma -91.8% | SW-620 colon -61.8% | MCF7 breast -53.1% | HCT-116 colon -2.17% | HCC-2998 colon -13.5%
inactive: SK-OV-3 ovarian 24.8% | T-47D breast 21.4% | KM12 colon 23.1%

CCOC(=O)C1=C(C)n2nc(CC#N)c(C#N)c2NC1c1ccc(CC)cc1 (centres undefined)
inactive: RPMI-8226 leukemia 102% | OVCAR-8 ovarian 104% | OVCAR-5 ovarian 99.8% | OVCAR-4 ovarian 93.2% | SK-OV-3 ovarian 98.2% | IGROV1 ovarian 69.9% | OVCAR-3 ovarian 99.2% | HS 578T breast 115% | NCI/ADR-RES ovarian 96.9% | T-47D breast 94.9% | BT-549 breast 85.4% | MDA-MB-435 melanoma 98.5% | SW-620 colon 97.6% | MCF7 breast 88.7% | HCT-116 colon 95.4% | HCC-2998 colon 97.6% | KM12 colon 97%
